Experimental data taken from PubChem BioAssay (EPA / NIEHS).
Several values for one entry are separate records, joined by “and”; a condition that tells them apart may be missing. Identical values can stand only once. Results filed as inconclusive are left out. A structure can be active in one record and inactive in another. Activity calls are given as the source filed them. Rule for the calls, unless noted: active = hit-call score of the fitted dose curve at least 0.9, where 1 is the maximum; inactive = score below 0.9.

What was measured:
[1] = molecular target: Estrogen-related receptor gamma (Homo sapiens) (UniProt P62508); assay: ATG_ERRg_TRANS: Attagene TRANS-FACTORIAL HepG2 Assay for human Estrogen-Related Receptor gamma (ERRg) (AID 2282977; active = hit-call score of the fitted dose curve at least 0.9, where 1 is the maximum;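 note: hits increase reporter signal over DMSO so potencies reflect activators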); settings: HepG2 Attagene TRANS reporter, ERRg transactivation
Sequence of Estrogen-related receptor gamma (Homo sapiens) (P62508 whole entry, looked up, the tested form may be a part): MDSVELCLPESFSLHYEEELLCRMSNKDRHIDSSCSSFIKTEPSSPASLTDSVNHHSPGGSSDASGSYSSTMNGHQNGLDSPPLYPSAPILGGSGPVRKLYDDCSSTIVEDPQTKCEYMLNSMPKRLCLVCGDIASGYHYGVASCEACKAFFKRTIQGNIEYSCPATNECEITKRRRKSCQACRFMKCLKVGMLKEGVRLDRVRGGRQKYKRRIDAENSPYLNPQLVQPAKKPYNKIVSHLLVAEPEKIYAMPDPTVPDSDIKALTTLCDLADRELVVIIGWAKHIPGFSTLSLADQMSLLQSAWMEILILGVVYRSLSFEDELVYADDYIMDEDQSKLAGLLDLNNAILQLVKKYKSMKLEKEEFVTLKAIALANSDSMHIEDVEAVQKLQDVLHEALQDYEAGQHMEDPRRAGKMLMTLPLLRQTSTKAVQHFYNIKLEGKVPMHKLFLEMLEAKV
In short: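 HepG2 cells transiently transfected with multiplexed GAL4-UAS reporter units driven by chimeric NR-Gal4 proteins; 24 h exposure. Reporter mRNA quantified by RT-PCR, fluorescent labelling, HpaI digestion and capillary electrophoresis; gain of signal vs DMSO.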

[2] = molecular target: Glucocorticoid receptor (Homo sapiens) (UniProt P04150); assay: ATG_GR_TRANS: Attagene TRANS-FACTORIAL HepG2 Assay for human Glucocorticoid Receptor (GR) (AID 2282978; active = hit-call score of the fitted dose curve at least 0.9, where 1 is the maximum;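 note: activators score as hits since higher reporter transcript over DMSO is fitted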); settings: HepG2 Attagene TRANS GR reporter, mRNA transcription
Sequence of Glucocorticoid receptor (Homo sapiens) (P04150 whole entry, looked up, the tested form may be a part): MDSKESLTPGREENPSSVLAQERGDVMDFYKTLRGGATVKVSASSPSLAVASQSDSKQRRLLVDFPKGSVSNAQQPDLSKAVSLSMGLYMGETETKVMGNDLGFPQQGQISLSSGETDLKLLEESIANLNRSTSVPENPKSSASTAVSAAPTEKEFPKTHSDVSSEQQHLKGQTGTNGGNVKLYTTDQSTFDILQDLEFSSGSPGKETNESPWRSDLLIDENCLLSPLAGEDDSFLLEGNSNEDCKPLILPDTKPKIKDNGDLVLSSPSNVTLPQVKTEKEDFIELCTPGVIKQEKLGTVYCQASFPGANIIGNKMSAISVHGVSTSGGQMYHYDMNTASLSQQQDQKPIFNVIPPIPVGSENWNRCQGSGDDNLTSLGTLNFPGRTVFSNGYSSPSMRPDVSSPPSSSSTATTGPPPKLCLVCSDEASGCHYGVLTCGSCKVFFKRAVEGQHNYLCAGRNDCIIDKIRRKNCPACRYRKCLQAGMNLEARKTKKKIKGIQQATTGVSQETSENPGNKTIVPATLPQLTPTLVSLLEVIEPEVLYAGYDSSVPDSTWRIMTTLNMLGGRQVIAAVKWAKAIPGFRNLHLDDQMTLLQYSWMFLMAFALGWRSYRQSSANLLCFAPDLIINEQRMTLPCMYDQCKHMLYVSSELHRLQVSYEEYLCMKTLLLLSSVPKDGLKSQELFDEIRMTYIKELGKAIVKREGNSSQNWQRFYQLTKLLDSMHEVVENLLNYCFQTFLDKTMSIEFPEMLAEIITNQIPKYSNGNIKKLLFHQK
In short: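 Fluorescent capillary-electrophoresis quantitation of reporter mRNA is the readout, taken 24 h after dosing human HepG2 cells carrying transiently transfected GAL4-UAS reporter units activated by chimeric NR-GAL4 fusions; activity scored as induction over DMSO.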

[3] = molecular target: Oxysterols receptor LXR-beta (Homo sapiens) (UniProt P55055); assay: ATG_LXRb_TRANS: Attagene TRANS-FACTORIAL HepG2 Assay for human Liver X Receptor beta (LXRb) (AID 2282981; active = hit-call score of the fitted dose curve at least 0.9, where 1 is the maximum); settings: HepG2 Attagene TRANS GAL4-LXRb reporter, mRNA
Sequence of Oxysterols receptor LXR-beta (Homo sapiens) (P55055 whole entry, looked up, the tested form may be a part): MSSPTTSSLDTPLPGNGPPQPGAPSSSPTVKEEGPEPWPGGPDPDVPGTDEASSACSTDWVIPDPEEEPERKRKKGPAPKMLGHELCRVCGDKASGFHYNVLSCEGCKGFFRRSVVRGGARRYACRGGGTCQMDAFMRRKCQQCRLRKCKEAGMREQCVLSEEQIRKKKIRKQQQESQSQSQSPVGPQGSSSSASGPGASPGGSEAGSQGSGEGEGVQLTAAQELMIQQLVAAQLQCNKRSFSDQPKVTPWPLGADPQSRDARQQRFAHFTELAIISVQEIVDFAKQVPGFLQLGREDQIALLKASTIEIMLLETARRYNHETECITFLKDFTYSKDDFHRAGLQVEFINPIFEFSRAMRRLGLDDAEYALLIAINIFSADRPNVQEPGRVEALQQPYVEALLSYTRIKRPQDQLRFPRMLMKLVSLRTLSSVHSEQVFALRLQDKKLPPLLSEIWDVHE
In short: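 HepG2 cells transiently transfected with GAL4-UAS reporter units for chimeric NR-Gal4 proteins, dosed for 24 h. Reporter transcripts measured by RT-PCR and capillary electrophoresis; gain-of-signal fitting relative to DMSO.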

[4] = molecular target: Hepatocyte nuclear factor 4-alpha (Homo sapiens) (UniProt P41235); assay: ATG_HNF4a_TRANS: Attagene TRANS-FACTORIAL HepG2 Assay for human Hepatocyte Nuclear Factor 4 alpha (HNF4a) (AID 2282982; active = hit-call score of the fitted dose curve at least 0.9, where 1 is the maximum); settings: HepG2 HNF4a transactivation reporter, mRNA readout
Sequence of Hepatocyte nuclear factor 4-alpha (Homo sapiens) (P41235 whole entry, looked up, the tested form may be a part): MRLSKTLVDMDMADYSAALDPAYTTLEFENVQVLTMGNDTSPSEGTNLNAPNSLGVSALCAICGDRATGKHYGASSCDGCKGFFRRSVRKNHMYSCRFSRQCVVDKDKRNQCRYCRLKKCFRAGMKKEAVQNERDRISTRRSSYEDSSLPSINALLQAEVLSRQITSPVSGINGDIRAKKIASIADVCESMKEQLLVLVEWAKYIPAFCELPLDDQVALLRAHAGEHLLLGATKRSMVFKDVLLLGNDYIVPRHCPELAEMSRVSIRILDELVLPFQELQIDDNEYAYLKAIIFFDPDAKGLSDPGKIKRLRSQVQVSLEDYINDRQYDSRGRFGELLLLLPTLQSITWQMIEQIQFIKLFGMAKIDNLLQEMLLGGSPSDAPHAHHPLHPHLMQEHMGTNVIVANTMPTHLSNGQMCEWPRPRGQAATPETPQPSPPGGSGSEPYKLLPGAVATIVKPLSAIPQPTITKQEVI
In short: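 HepG2 cells transiently transfected with HNF4a-Gal4 chimera and GAL4-UAS reporter units, dosed for 24 h. Reporter mRNA measured by RT-PCR, fluorescent primer extension and capillary electrophoresis; gain-of-signal fitted relative to DMSO.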

[5] = ATG_M_06_TRANS: Attagene TRANS-FACTORIAL HepG2 Assay for M06 Transcription Factor (Internal Marker) (AID 2282983; active = hit-call score of the fitted dose curve at least 0.9, where 1 is the maximum); settings: HepG2 Attagene TRANS M06 internal marker reporter
In short: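 Measured by capillary electrophoresis of fluorescently labelled RT-PCR products, this endpoint reflects reporter mRNA in HepG2 cells harbouring exogenous NR-GAL4 reporter constructs after 24 h exposure, with DMSO as baseline.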

[6] = ATG_M_32_TRANS: Attagene TRANS-FACTORIAL HepG2 Assay for M32 Transcription Factor (Internal Marker) (AID 2282984; active = hit-call score of the fitted dose curve at least 0.9, where 1 is the maximum); settings: HepG2 Attagene TRANS M32 internal marker reporter
In short: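 HepG2 cells transiently transfected with GAL4-UAS reporter units, dosed for 24 hours. Reporter mRNA quantified by RT-PCR, 6-FAM labelling, HpaI digestion and capillary electrophoresis; internal-marker signal fitted upward relative to DMSO.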

[7] = molecular target: Transcriptional activator Myb (Homo sapiens) (UniProt P10242); assay: ATG_Myb_CIS: Attagene CIS-FACTORIAL HepG2 Assay for human Myeloblastosis (Myb) Proto-Oncogene Transcription Factor (AID 2282986); settings: HepG2 Attagene CIS-FACTORIAL Myb reporter transcription; actives raise or lower the signal
In short: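 Reporter transcript levels, quantified by fluorescent RT-PCR and capillary electrophoresis, serve as the read-out. Transfected HepG2 cells carrying cis-promoter reporter units are dosed for 24 hours, and curves are fitted bidirectionally against DMSO controls.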

[8] = molecular target: Nuclear respiratory factor 1 (Homo sapiens) (UniProt Q16656); assay: ATG_NRF1_CIS: Attagene CIS-FACTORIAL HepG2 Assay for human Nuclear Respiratory Factor 1 (NRF1) Orphan Gene (AID 2282987); settings: HepG2 NRF1 cis-element reporter, Attagene multiplex; actives raise or lower the signal
Sequence of Nuclear respiratory factor 1 (Homo sapiens) (Q16656 whole entry, looked up): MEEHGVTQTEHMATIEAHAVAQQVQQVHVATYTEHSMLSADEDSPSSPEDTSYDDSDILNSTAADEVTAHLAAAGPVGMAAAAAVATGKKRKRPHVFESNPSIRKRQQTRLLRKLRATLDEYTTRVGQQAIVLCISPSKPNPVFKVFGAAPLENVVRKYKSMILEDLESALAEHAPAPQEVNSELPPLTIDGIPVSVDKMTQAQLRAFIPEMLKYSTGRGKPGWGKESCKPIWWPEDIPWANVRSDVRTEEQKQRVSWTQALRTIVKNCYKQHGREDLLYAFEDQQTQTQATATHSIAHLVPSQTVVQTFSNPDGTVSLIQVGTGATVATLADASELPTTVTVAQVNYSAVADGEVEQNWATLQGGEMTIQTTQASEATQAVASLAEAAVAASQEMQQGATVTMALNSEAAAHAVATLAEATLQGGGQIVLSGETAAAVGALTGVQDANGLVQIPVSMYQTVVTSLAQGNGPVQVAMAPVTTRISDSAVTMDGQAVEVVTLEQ
In short: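 Multiplexed cis-reporter assay, HepG2 cells, 24 h treatment. Total RNA → oligo(dT) RT → PCR with reporter-specific primers → 6-FAM primer extension → HpaI cut → CE. Bidirectional fit vs DMSO.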

[9] = ATG_NFI_CIS: Attagene CIS-FACTORIAL HepG2 Assay for human Nuclear Factor I (NFI) (AID 2282989); settings: HepG2 cis-regulatory reporter, NFI response element transcription; actives raise or lower the signal
In short: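 Reporter transcription driven by endogenous transcription factors in HepG2 cells; 24 h treatment. Quantitation by labelled RT-PCR fragments on capillary electrophoresis, gain- or loss-of-signal relative to DMSO.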

[10] = molecular target: Myc proto-oncogene protein (Homo sapiens) (UniProt P01106); assay: ATG_Myc_CIS: Attagene CIS-FACTORIAL HepG2 Assay for human Myelocytomatosis (Myc) Proto-Oncogene Transcription Factor (AID 2282990); settings: HepG2, Attagene cis-reporter transcription factor activity; actives raise or lower the signal
Sequence of Myc proto-oncogene protein (Homo sapiens) (P01106 whole entry, looked up, the tested form may be a part): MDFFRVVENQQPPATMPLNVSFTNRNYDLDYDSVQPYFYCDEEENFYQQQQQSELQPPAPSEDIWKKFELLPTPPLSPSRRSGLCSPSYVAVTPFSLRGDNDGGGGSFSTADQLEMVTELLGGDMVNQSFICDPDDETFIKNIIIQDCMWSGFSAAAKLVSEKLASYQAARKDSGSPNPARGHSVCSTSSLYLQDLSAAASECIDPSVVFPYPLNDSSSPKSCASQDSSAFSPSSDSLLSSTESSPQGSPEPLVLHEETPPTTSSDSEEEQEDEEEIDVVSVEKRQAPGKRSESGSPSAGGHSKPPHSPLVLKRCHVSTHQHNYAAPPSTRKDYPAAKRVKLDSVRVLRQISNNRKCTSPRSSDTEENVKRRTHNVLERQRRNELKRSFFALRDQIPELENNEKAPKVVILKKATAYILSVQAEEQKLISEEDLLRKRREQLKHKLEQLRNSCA
In short: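 Fluorescence intensity of reporter-specific cDNA fragments, separated by capillary electrophoresis, gives the signal. Transfected HepG2 cells carrying cis-promoter reporter constructs are incubated with compound for 24 h; DMSO serves as baseline.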

[11] = ATG_NF_kB_CIS: Attagene CIS-FACTORIAL HepG2 Assay for human Nuclear Factor Kappa B (NF-kB) (AID 2282991); settings: HepG2 Attagene cis-factorial NF-kB reporter mRNA; actives raise or lower the signal
In short: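 Transient MRTU transfection of human HepG2 liver cells → 24 h chemical exposure → total RNA, oligo(dT) RT → PCR, 6-FAM primer extension, HpaI digest 2 h 37 C → CE fragment analysis. Bidirectional fitting, DMSO negative control.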

[12] = ATG_NRF2_ARE_CIS: Attagene CIS-FACTORIAL HepG2 Assay for human Nuclear Factor Erythroid 2 Related Factor 2 (NFR2) response to Antioxidant Response Elements (ARE) (AID 2282992); settings: HepG2 Attagene ARE/NRF2 reporter, transcription factor activity; actives raise or lower the signal;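 for AC50: reporter mRNA level measured by RT-PCR and capillary electrophoresis fluorescence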
In short: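 HepG2 cells transiently transfected with multiplexed cis-regulated reporter transcription units measure endogenous transcription factor activity. Reporter mRNA at 24 h is quantified by RT-PCR, fluorescent labelling and capillary electrophoresis, with bidirectional fitting relative to DMSO.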

[13] = ATG_Oct_MLP_CIS: Attagene CIS-FACTORIAL HepG2 Assay for human Octamer-Binding Transcription Factor (Oct) (AID 2282993); settings: HepG2 Attagene cis-factorial Oct reporter, mRNA; actives raise or lower the signal
In short: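 Transfected HepG2 cells, 24 h treatment. Reporter mRNA quantified by RT-PCR–capillary electrophoresis; bidirectional fitting against DMSO.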

[14] = molecular target: Cellular tumor antigen p53 (Homo sapiens) (UniProt P04637); assay: ATG_p53_CIS: Attagene CIS-FACTORIAL HepG2 Assay for human p53 Transcription Factor (AID 2282994); settings: HepG2 p53 cis-element reporter, Attagene mRNA; actives raise or lower the signal
Sequence of Cellular tumor antigen p53 (Homo sapiens) (P04637 whole entry, looked up): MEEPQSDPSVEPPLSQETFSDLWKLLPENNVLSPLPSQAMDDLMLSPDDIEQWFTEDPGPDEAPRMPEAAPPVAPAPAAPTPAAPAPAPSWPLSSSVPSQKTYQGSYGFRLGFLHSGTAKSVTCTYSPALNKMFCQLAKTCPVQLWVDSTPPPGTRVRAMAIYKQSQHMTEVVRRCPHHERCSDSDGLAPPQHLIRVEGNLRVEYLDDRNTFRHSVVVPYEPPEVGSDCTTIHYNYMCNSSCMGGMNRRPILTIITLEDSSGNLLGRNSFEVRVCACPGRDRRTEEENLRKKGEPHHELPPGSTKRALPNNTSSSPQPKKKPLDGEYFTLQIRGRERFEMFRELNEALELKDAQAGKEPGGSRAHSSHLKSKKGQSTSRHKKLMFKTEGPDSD
In short: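 HepG2 cells transiently transfected with multiplexed cis-regulated reporter transcription units read endogenous TF activity. After 24 h compound exposure, reporter mRNA was quantified by RT-PCR, fluorescent labelling, HpaI digestion and capillary electrophoresis; bidirectional fits versus DMSO baseline.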

[15] = BSK_3C_TissueFactor: BioMAP Diversity Plus: 3C Assay for Tissue Factor Biomarker Activity (AID 2282997); settings: BioMAP 3C HUVEC, tissue factor biomarker readout; actives raise or lower the signal
In short: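 Values derive from bidirectional curve fitting against DMSO of Tissue Factor ELISA signals, taken 24 h after dosing primary human umbilical vein endothelial cells.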

[16] = BSK_3C_uPAR: BioMAP Diversity Plus: 3C Assay for Urokinase-type plasminogen activator receptor (uPAR) Biomarker Activity (AID 2282998); settings: BioMAP 3C HUVEC, uPAR biomarker ELISA; actives raise or lower the signal
In short: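 Readout: ELISA for surface uPAR. System: human umbilical vein endothelial primary cells, 24 h after chemical exposure. Analysis: bidirectional fit, DMSO baseline.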

[17] = molecular target: Bile acid receptor (Homo sapiens) (UniProt Q96RI1); assay: ATG_FXR_TRANS: Attagene TRANS-FACTORIAL HepG2 Assay for Farnesoid X Receptor (FXR) (AID 2282979; active = hit-call score of the fitted dose curve at least 0.9, where 1 is the maximum;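 note: hits raise reporter mRNA above DMSO so AC50 marks FXR activation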); settings: HepG2 Attagene TRANS FXR-GAL4 reporter transcription
Sequence of Bile acid receptor (Homo sapiens) (Q96RI1 whole entry, looked up, the tested form may be a part): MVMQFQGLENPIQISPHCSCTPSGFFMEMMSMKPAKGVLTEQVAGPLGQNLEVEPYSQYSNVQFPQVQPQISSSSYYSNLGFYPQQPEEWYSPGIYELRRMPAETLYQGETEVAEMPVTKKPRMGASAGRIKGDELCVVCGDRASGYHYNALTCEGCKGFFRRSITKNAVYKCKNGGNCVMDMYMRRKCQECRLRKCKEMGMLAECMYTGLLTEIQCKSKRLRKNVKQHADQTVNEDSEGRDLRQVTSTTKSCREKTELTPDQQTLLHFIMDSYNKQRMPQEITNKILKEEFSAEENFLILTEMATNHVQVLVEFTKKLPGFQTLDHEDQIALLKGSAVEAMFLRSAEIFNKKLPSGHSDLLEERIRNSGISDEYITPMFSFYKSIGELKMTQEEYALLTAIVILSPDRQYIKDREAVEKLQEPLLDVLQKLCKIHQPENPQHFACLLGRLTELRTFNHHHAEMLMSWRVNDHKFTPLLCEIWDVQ
In short: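 Chimeric FXR-GAL4 activity in transiently transfected human HepG2 liver cells is scored as induction of reporter mRNA after 24 h of dosing. Detection uses RT-PCR with fluorescent labelling and capillary electrophoresis, with DMSO serving as baseline.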

[18] = BSK_3C_VCAM1: BioMAP Diversity Plus: 3C Assay for Vascular cell adhesion molecule 1 (VCAM1) Biomarker Activity (AID 2282999); settings: BioMAP 3C HUVEC, VCAM1 ELISA, cytokine-stimulated; actives raise or lower the signal
In short: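 Human umbilical vein endothelial cells (3C system), biomarker read by ELISA 24 h after dosing; bidirectional fit against DMSO baseline. Cytotoxicity tracked by SRB total-protein staining in parallel cultures at biomarker time.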

[19] = molecular target: Nuclear receptor subfamily 4 group A member 2 (Homo sapiens) (UniProt P43354); assay: ATG_NURR1_TRANS: Attagene TRANS-FACTORIAL HepG2 Assay for human Nuclear Receptor Related Protein 1 (NURR1) (AID 2282985; active = hit-call score of the fitted dose curve at least 0.9, where 1 is the maximum); settings: HepG2 Attagene TRANS reporter, mRNA readout
Sequence of Nuclear receptor subfamily 4 group A member 2 (Homo sapiens) (P43354 whole entry, looked up, the tested form may be a part): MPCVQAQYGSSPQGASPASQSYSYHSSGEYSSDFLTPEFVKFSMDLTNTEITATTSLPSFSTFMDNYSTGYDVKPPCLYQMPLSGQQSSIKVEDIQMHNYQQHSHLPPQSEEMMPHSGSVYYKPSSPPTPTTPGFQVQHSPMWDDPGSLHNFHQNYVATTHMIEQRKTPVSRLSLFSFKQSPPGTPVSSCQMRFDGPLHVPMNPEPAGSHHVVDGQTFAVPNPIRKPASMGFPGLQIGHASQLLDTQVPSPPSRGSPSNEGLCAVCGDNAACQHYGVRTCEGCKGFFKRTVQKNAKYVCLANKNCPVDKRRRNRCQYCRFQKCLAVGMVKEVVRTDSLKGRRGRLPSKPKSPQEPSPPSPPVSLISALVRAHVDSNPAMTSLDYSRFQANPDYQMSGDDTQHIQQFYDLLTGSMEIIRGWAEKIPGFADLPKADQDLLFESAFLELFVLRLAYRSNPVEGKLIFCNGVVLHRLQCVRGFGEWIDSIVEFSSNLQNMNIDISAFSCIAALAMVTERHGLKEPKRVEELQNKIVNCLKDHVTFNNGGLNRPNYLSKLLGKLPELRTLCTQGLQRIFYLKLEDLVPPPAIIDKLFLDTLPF
In short: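 HepG2 cells transiently transfected with NURR1-Gal4 chimera and GAL4-UAS reporter units; after 24 hr compound exposure, reporter mRNA quantified by RT-PCR and capillary electrophoresis; gain of signal fitted against DMSO.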

Measured: AC50

CCNc1nc(Cl)nc(NC(C)C)n1
inactive: [1] | [2] | [3] | [4] | [5] | [6] | [7] | [8] | [9] | [10] | [11] | [12] | [13] | [14] | [15] | [16]

C=CCC1=C(C)[C@@H](OC(=O)[C@@H]2[C@@H](C=C(C)C)C2(C)C)CC1=O
active: [12] 2.64 µM | [13] 9.45 µM | [15] 18.8 µM | [16] 36.6 µM
inactive: [1] | [2] | [3] | [4] | [5] | [7] | [8] | [9] | [10] | [11] | [14]

C#CCOS(=O)OC1CCCCC1Oc1ccc(C(C)(C)C)cc1 (stereo not given)
active: [12] 1.19 µM | [13] 0.811 µM | [16] 7.03 µM
inactive: [1] | [17] | [3] | [4] | [5] | [7] | [8] | [9] | [10] | [11] | [14] | [15]

COC(=O)N(OC)c1ccccc1COc1ccn(-c2ccc(Cl)cc2)n1
inactive: [1] | [2] | [17] | [3] | [4] | [5] | [6] | [7] | [8] | [9] | [10] | [14] | [15] | [18]
active: [12] 0.635 µM | [13] 0.702 µM | [16] 20 µM

C=CCC1=C(C)C(OC(=O)C2C(C=C(C)C)C2(C)C)CC1=O (stereo not given)
inactive: [1] | [2] | [17] | [3] | [4] | [5] | [6] | [7] | [8] | [9] | [10] | [11] | [13] | [14]
active: [17] 35.7 µM and 35 µM and 27.2 µM | [4] 179 µM | [8] 136 µM and 144 µM | [9] 61.6 µM [middle of 5 runs] | [11] 43.2 µM and 105 µM | [13] 47.5 µM [middle of 5 runs] | [14] 170 µM and 86.4 µM | [15] 34 µM [middle of 4 runs] | [16] 35.3 µM [middle of 4 runs]

CON(C)C(=O)Nc1ccc(Cl)c(Cl)c1
active: [12] 27.8 µM [middle of 4 runs]
inactive: [1] | [2] | [3] | [4] | [5] | [6] | [19] | [7] | [8] | [9] | [10] | [11] | [13] | [14] | [15] | [16]

N#Cc1nn(-c2c(Cl)cc(C(F)(F)F)cc2Cl)c(N)c1S(=O)C(F)(F)F (stereo not given)
inactive: [1] | [17] | [3] | [4] | [5] | [6] | [7] | [8] | [9] | [10] | [12] | [13] | [14] | [15]
active: [3] 11.7 µM | [12] 5.51 µM | [13] 10.2 µM | [16] 22 µM

CCCCOC(=O)c1ccccc1C(=O)OCCCC
active: [12] 62.4 µM [middle of 5 runs]
inactive: [1] | [2] | [3] | [4] | [5] | [6] | [19] | [7] | [8] | [9] | [10] | [11] | [13] | [14] | [15] | [16]

OC(c1ccc(Cl)cc1)(c1cncnc1)c1ccccc1Cl (stereo not given)
inactive: [1] | [2] | [3] | [4] | [5] | [6] | [19] | [7] | [8] | [9] | [10] | [12] | [13] | [14] | [15]
active: [10] 12.5 µM | [12] 12.8 µM | [13] 26.3 µM | [16] 17.4 µM

COc1ccc(C(c2ccc(OC)cc2)C(Cl)(Cl)Cl)cc1
inactive: [1] | [2] | [17] | [3] | [4] | [5] | [6] | [19] | [7] | [8] | [9] | [10] | [11] | [12] | [13] | [14] | [15]
active: [17] 26.5 µM | [13] 37.6 µM | [16] 30.1 µM | [18] 31.3 µM

CCNc1nc(Cl)nc(NCC)n1
inactive: [1] | [2] | [3] | [5] | [6] | [7] | [8] | [9] | [10] | [12] | [13] | [14] | [15] | [16] | [18]

CC(C)C1(C)N=C(c2nc3ccccc3cc2C(=O)O)NC1=O (stereo not given)
inactive: [1] | [17] | [3] | [4] | [5] | [6] | [19] | [7] | [8] | [9] | [10] | [11] | [12] | [13] | [14] | [15] | [16]
